Data: the supplement of paper PMC9794691

Tested on: PC9
Assay: area under confluence curve of osimertinib + compound combination regimen (DTP regrowth); compare to osimertinib-only DTP control AUC of the same experiment (AUC (confluence x time, arbitrary))
Protocol: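 compare to osimertinib-only DTP control AUC of the same experiment; Long-term drug-tolerant persister (DTP) screen in EGFR-mutant NSCLC cell lines in 48-well plates. The test compound was given at one fixed dose with osimertinib, either upfront (from day 0 to the DTP stage at 10-21 days, then drug-free medium) or sequentially (osimertinib alone to the DTP stage, then the test compound). IncuCyte confluence was tracked until osimertinib-only controls regrew, and AUC was computed in Prism. AUC scale depends on experiment duration, so each row carries the same-experiment osimertinib-only DTP and DMSO control AUCs; combination activity = control minus combo AUC. Osimertinib dose not stated.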

## Cc1nc(Nc2ncc(C(=O)Nc3c(C)cccc3Cl)s2)cc(N2CCN(CCO)CC2)n1 [Dasatinib] + C=CC(=O)Nc1cc(Nc2nccc(-c3cn(C)c4ccccc34)n2)c(OC)cc1N(C)CCN(C)C [osimertinib]
Test compound dose 30 nM, dosing schedule: sequential, osimertinib-only DTP control AUC in same experiment: 10175, DMSO control AUC in same experiment: 27958
  area under confluence curve: 2120
Test compound dose 30 nM, dosing schedule: sequential, osimertinib-only DTP control AUC in same experiment: 12589, DMSO control AUC in same experiment: 28243
  area under confluence curve: 1440
Test compound dose 30 nM, dosing schedule: upfront, osimertinib-only DTP control AUC in same experiment: 16088, DMSO control AUC in same experiment: 28243
  area under confluence curve: 1770
Test compound dose 30 nM, dosing schedule: upfront, osimertinib-only DTP control AUC in same experiment: 16134, DMSO control AUC in same experiment: 27958
  area under confluence curve: 2420

## COC(=O)c1ccc([C@H]2c3[nH]c4ccccc4c3C[C@H](C(=O)OC)N2C(=O)CCl)cc1 + C=CC(=O)Nc1cc(Nc2nccc(-c3cn(C)c4ccccc34)n2)c(OC)cc1N(C)CCN(C)C [osimertinib]
Test compound dose 100 nM, dosing schedule: sequential, osimertinib-only DTP control AUC in same experiment: 8716, DMSO control AUC in same experiment: 45737
  area under confluence curve: 655
Test compound dose 100 nM, dosing schedule: sequential, osimertinib-only DTP control AUC in same experiment: 10175, DMSO control AUC in same experiment: 27958
  area under confluence curve: 1250
Test compound dose 100 nM, dosing schedule: sequential, osimertinib-only DTP control AUC in same experiment: 14030, DMSO control AUC in same experiment: 30326
  area under confluence curve: 1840
Test compound dose 100 nM, dosing schedule: upfront, osimertinib-only DTP control AUC in same experiment: 11096, DMSO control AUC in same experiment: 45737
  area under confluence curve: 12700
Test compound dose 100 nM, dosing schedule: upfront, osimertinib-only DTP control AUC in same experiment: 16134, DMSO control AUC in same experiment: 27958
  area under confluence curve: 13900
Test compound dose 100 nM, dosing schedule: upfront, osimertinib-only DTP control AUC in same experiment: 20885, DMSO control AUC in same experiment: 30326
  area under confluence curve: 13600

## C=CCn1c(=O)c2cnc(Nc3ccc(N4CCN(C)CC4)cc3)nc2n1-c1cccc(C(C)(C)O)n1 + C=CC(=O)Nc1cc(Nc2nccc(-c3cn(C)c4ccccc34)n2)c(OC)cc1N(C)CCN(C)C [osimertinib]
Test compound dose 100 nM, dosing schedule: sequential, osimertinib-only DTP control AUC in same experiment: 15001, DMSO control AUC in same experiment: 22064
  area under confluence curve: 13500
Test compound dose 100 nM, dosing schedule: sequential, osimertinib-only DTP control AUC in same experiment: 15044, DMSO control AUC in same experiment: 30604
  area under confluence curve: 11300
Test compound dose 100 nM, dosing schedule: upfront, osimertinib-only DTP control AUC in same experiment: 20672, DMSO control AUC in same experiment: 30604
  area under confluence curve: 16100
Test compound dose 100 nM, dosing schedule: upfront, osimertinib-only DTP control AUC in same experiment: 24924, DMSO control AUC in same experiment: 22064
  area under confluence curve: 20200

## COc1nnc2ccc(N3CCC(c4ccc(OCCN5CCN(C)C(=O)[C@H]5C)cc4)CC3)nn12 + C=CC(=O)Nc1cc(Nc2nccc(-c3cn(C)c4ccccc34)n2)c(OC)cc1N(C)CCN(C)C [osimertinib]
Test compound dose 300 nM, dosing schedule: sequential, osimertinib-only DTP control AUC in same experiment: 3562, DMSO control AUC in same experiment: 31840
  area under confluence curve: 2500
Test compound dose 300 nM, dosing schedule: sequential, osimertinib-only DTP control AUC in same experiment: 10968, DMSO control AUC in same experiment: 21594
  area under confluence curve: 7840
Test compound dose 300 nM, dosing schedule: sequential, osimertinib-only DTP control AUC in same experiment: 12231, DMSO control AUC in same experiment: 19076
  area under confluence curve: 5480
Test compound dose 300 nM, dosing schedule: sequential, osimertinib-only DTP control AUC in same experiment: 12891, DMSO control AUC in same experiment: 44384
  area under confluence curve: 2120
Test compound dose 300 nM, dosing schedule: upfront, osimertinib-only DTP control AUC in same experiment: 16535, DMSO control AUC in same experiment: 19076
  area under confluence curve: 15300
Test compound dose 300 nM, dosing schedule: upfront, osimertinib-only DTP control AUC in same experiment: 16570, DMSO control AUC in same experiment: 44384
  area under confluence curve: 19700
Test compound dose 300 nM, dosing schedule: upfront, osimertinib-only DTP control AUC in same experiment: 17834, DMSO control AUC in same experiment: 21594
  area under confluence curve: 15800
Test compound dose 300 nM, dosing schedule: upfront, osimertinib-only DTP control AUC in same experiment: 19015, DMSO control AUC in same experiment: 31840
  area under confluence curve: 27400

## CN1CCN(CCOc2cc(OC3CCOCC3)c3c(Nc4c(Cl)ccc5c4OCO5)ncnc3c2)CC1 [Saracatinib] + C=CC(=O)Nc1cc(Nc2nccc(-c3cn(C)c4ccccc34)n2)c(OC)cc1N(C)CCN(C)C [osimertinib]
Test compound dose 300 nM, dosing schedule: sequential, osimertinib-only DTP control AUC in same experiment: 9267, DMSO control AUC in same experiment: 19507
  area under confluence curve: 4570
Test compound dose 300 nM, dosing schedule: sequential, osimertinib-only DTP control AUC in same experiment: 12589, DMSO control AUC in same experiment: 28243
  area under confluence curve: 8930
Test compound dose 300 nM, dosing schedule: upfront, osimertinib-only DTP control AUC in same experiment: 10534, DMSO control AUC in same experiment: 19507
  area under confluence curve: 1600
Test compound dose 300 nM, dosing schedule: upfront, osimertinib-only DTP control AUC in same experiment: 16088, DMSO control AUC in same experiment: 28243
  area under confluence curve: 16200

## COc1ccc(CCc2nc3cc(-c4c(C)noc4C)ccc3n2C[C@H](C)N2CCOCC2)cc1Cl + C=CC(=O)Nc1cc(Nc2nccc(-c3cn(C)c4ccccc34)n2)c(OC)cc1N(C)CCN(C)C [osimertinib]
Test compound dose 1000 nM, dosing schedule: sequential, osimertinib-only DTP control AUC in same experiment: 4730, DMSO control AUC in same experiment: 72888
  area under confluence curve: 6290
Test compound dose 1000 nM, dosing schedule: sequential, osimertinib-only DTP control AUC in same experiment: 9508, DMSO control AUC in same experiment: 26668
  area under confluence curve: 9310
Test compound dose 1000 nM, dosing schedule: sequential, osimertinib-only DTP control AUC in same experiment: 12065, DMSO control AUC in same experiment: 48219
  area under confluence curve: 13500
Test compound dose 1000 nM, dosing schedule: upfront, osimertinib-only DTP control AUC in same experiment: 8775, DMSO control AUC in same experiment: 72888
  area under confluence curve: 20400
Test compound dose 1000 nM, dosing schedule: upfront, osimertinib-only DTP control AUC in same experiment: 11298, DMSO control AUC in same experiment: 26668
  area under confluence curve: 10700
Test compound dose 1000 nM, dosing schedule: upfront, osimertinib-only DTP control AUC in same experiment: 22645, DMSO control AUC in same experiment: 48219
  area under confluence curve: 37300

## Cc1onc(C(=O)N2CCN(C(c3ccc(Cl)cc3)c3ccc(Cl)cc3)CC2)c1[N+](=O)[O-] + C=CC(=O)Nc1cc(Nc2nccc(-c3cn(C)c4ccccc34)n2)c(OC)cc1N(C)CCN(C)C [osimertinib]
Test compound dose 1000 nM, dosing schedule: sequential, osimertinib-only DTP control AUC in same experiment: 8716, DMSO control AUC in same experiment: 45737
  area under confluence curve: 823
Test compound dose 1000 nM, dosing schedule: upfront, osimertinib-only DTP control AUC in same experiment: 11096, DMSO control AUC in same experiment: 45737
  area under confluence curve: 19300

## Cc1nc(N2CCC3(CC2)CO[C@@H](C)[C@H]3N)c(CO)nc1-c1cccc(Cl)c1Cl + C=CC(=O)Nc1cc(Nc2nccc(-c3cn(C)c4ccccc34)n2)c(OC)cc1N(C)CCN(C)C [osimertinib]
Test compound dose 1000 nM, dosing schedule: sequential, osimertinib-only DTP control AUC in same experiment: 10671, DMSO control AUC in same experiment: 21678
  area under confluence curve: 9600
Test compound dose 1000 nM, dosing schedule: sequential, osimertinib-only DTP control AUC in same experiment: 13130, DMSO control AUC in same experiment: 20567
  area under confluence curve: 7660
Test compound dose 1000 nM, dosing schedule: upfront, osimertinib-only DTP control AUC in same experiment: 18577, DMSO control AUC in same experiment: 20567
  area under confluence curve: 13500
Test compound dose 1000 nM, dosing schedule: upfront, osimertinib-only DTP control AUC in same experiment: 19512, DMSO control AUC in same experiment: 21678
  area under confluence curve: 10500

## CN(C)C/C=C/C(=O)Nc1ccc(C(=O)Nc2cccc(Nc3ncc(Cl)c(-c4c[nH]c5ccccc45)n3)c2)cc1 + C=CC(=O)Nc1cc(Nc2nccc(-c3cn(C)c4ccccc34)n2)c(OC)cc1N(C)CCN(C)C [osimertinib]
Test compound dose 1000 nM, dosing schedule: sequential, osimertinib-only DTP control AUC in same experiment: 11414, DMSO control AUC in same experiment: 31219
  area under confluence curve: 12600
Test compound dose 1000 nM, dosing schedule: upfront, osimertinib-only DTP control AUC in same experiment: 18848, DMSO control AUC in same experiment: 31219
  area under confluence curve: 21300

## C[C@@H](c1ccc2nccn2c1)n1nnc2ncc(-c3cnn(C)c3)nc21 [Savolitinib] + C=CC(=O)Nc1cc(Nc2nccc(-c3cn(C)c4ccccc34)n2)c(OC)cc1N(C)CCN(C)C [osimertinib]
Test compound dose 1000 nM, dosing schedule: sequential, osimertinib-only DTP control AUC in same experiment: 12535, DMSO control AUC in same experiment: 43316
  area under confluence curve: 7800
Test compound dose 1000 nM, dosing schedule: upfront, osimertinib-only DTP control AUC in same experiment: 15354, DMSO control AUC in same experiment: 43316
  area under confluence curve: 11900
